The results in this text go back to PubChem BioAssay (EPA / NIEHS).

Calls of active or inactive are those of the source. Rule for the calls: active = hit-call score of the fitted dose curve at least 0.9, where 1 is the maximum; inactive = score below 0.9.

The nature of the first assay: CEETOX_H295R_CORTISOL: CeeTox H295R High-throughput Steroidogenesis Assay for Cortisol (AID 2283438).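 Note: cortisol secreted into medium quantified by LC-MS/MS.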 As to conditions: actives raise or lower the signal. In a few lines:
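Human adrenocortical H295R cells (passage ≤10) received test chemicals for 48 h after forskolin priming. Secreted cortisol was measured by LC-MS/MS.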
With `O=C(O)C[C@H](O)C[C@H](O)/C=C/c1c(C2CC2)nc2ccccc2c1-c1ccc(F)cc1`, the outcome was inactive.

Consider `COc1cc2ncnc(Nc3cccc(Cl)c3)c2cc1OC`, for which the call was inactive.

With `CC1(C)[C@H](C(=O)OCc2cccc(Oc3ccccc3)c2)[C@@H]1C=C(Cl)Cl`, the outcome was inactive.

As for `Cc1cccc(C)c1C`, the call was inactive.

`Nc1cc([N+](=O)[O-])ccc1Cl`: the compound was called inactive.

As to `C=CC(C)(C)O`, the compound was classed as inactive.

Regarding `Nc1ccc(F)c([N+](=O)[O-])c1`, the result was inactive.

For the compound `C#C[C@]1(O)CC[C@H]2[C@@H]3CCC4=Cc5oncc5C[C@]4(C)[C@H]3CC[C@@]21C`, the AC50 (usually the concentration at which the activity in the assay is half-maximal) was 3.34 µM (active).

As to `O=c1cc(-c2ccccc2)oc2cc(O)cc(O)c12`, the outcome was inactive.

On to `Cc1ccc2n[nH]nc2c1`, for which the outcome was inactive.

Another assay is described as follows: CEETOX_H295R_DOC: CeeTox H295R High-throughput Steroidogenesis Assay for DOC (AID 2283439). As to conditions: actives raise or lower the signal. A digest of the protocol:
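Secreted DOC was quantified from H295R media by HPLC-MS/MS after 48 h chemical exposure following 48 h forskolin (10 uM) prestimulation. Values were fitted in both directions relative to DMSO, the negative control and baseline.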
As for `O=C(O)C[C@H](O)C[C@H](O)/C=C/c1c(C2CC2)nc2ccccc2c1-c1ccc(F)cc1`, the AC50 was 0.0331 µM (active).

Regarding `COc1cc2ncnc(Nc3cccc(Cl)c3)c2cc1OC`, the AC50 is 0.496 µM (active).

On to `CC1(C)[C@H](C(=O)OCc2cccc(Oc3ccccc3)c2)[C@@H]1C=C(Cl)Cl`, for which the result was inactive.

As for `Cc1cccc(C)c1C`, the compound was classed as inactive.

Regarding `Nc1cc([N+](=O)[O-])ccc1Cl`, the result was inactive.

For `C=CC(C)(C)O`, the result was inactive.

Take `Nc1ccc(F)c([N+](=O)[O-])c1`: the call was inactive.

For the compound `C#C[C@]1(O)CC[C@H]2[C@@H]3CCC4=Cc5oncc5C[C@]4(C)[C@H]3CC[C@@]21C`, the call was inactive.

Regarding `O=c1cc(-c2ccccc2)oc2cc(O)cc(O)c12`, the half-maximal activity concentration (AC50) is 12.2 µM (active).

For the compound `Cc1ccc2n[nH]nc2c1`, the result was inactive.

A short description of the next assay: CEETOX_H295R_ESTRADIOL: CeeTox H295R High-throughput Steroidogenesis Assay for Estradiol (AID 2283440).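 Note: estradiol secreted into medium quantified by LC-MS/MS after dansyl derivatisation.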 The conditions noted are these: actives raise or lower the signal. A digest of the protocol:
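H295R adrenocortical cells were prestimulated with 10 uM forskolin for 48 h, then exposed to test chemical in 0.1% DMSO for 48 h. Medium estradiol was extracted with MTBE, dansyl-derivatized and quantified by HPLC-MS/MS; bidirectional fit versus DMSO.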
Consider `COc1cc2ncnc(Nc3cccc(Cl)c3)c2cc1OC`, for which the compound was classed as inactive.

Regarding `C=CC(C)(C)O`, the result was inactive.

In the case of `Nc1ccc(F)c([N+](=O)[O-])c1`, the compound was called inactive.

On to `C#C[C@]1(O)CC[C@H]2[C@@H]3CCC4=Cc5oncc5C[C@]4(C)[C@H]3CC[C@@]21C`, for which the concentration at half-maximal activity (AC50) was 5.57 µM (active).

On to `Cc1ccc2n[nH]nc2c1`, for which the compound was called inactive.

Another assay can be described thus: CEETOX_H295R_ESTRONE: CeeTox H295R High-throughput Steroidogenesis Assay for Estrone (AID 2283441).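 Note: estrone secreted into medium measured by LC-MS/MS after dansyl derivatization.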 As to conditions: actives raise or lower the signal. A digest of the protocol:
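H295R cells; 48 h forskolin (10 uM) prestimulation; 48 h compound exposure, 0.1% DMSO final. Medium estrone: MTBE extraction, dansyl derivatization, HPLC-MS/MS. Bidirectional fit vs DMSO.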
As to `COc1cc2ncnc(Nc3cccc(Cl)c3)c2cc1OC`, the compound was classed as inactive.

Consider `C=CC(C)(C)O`, for which the call was inactive.

As to `Nc1ccc(F)c([N+](=O)[O-])c1`, the compound was called inactive.

Consider `C#C[C@]1(O)CC[C@H]2[C@@H]3CCC4=Cc5oncc5C[C@]4(C)[C@H]3CC[C@@]21C`, for which the concentration at half-maximal activity (AC50) is 3.42 µM (active).

With `Cc1ccc2n[nH]nc2c1`, the result was inactive.

A short description of a further assay: CEETOX_H295R_PROG: CeeTox H295R High-throughput Steroidogenesis Assay for Progesterone (PROG) (AID 2283442).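 For AC50: human H295R adrenal cells primed with 10 µM forskolin before dosing.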 As to conditions: actives raise or lower the signal. A digest of the protocol:
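H295R human adrenal cells were prestimulated with 10 uM forskolin for 48 h, then exposed to test chemical (0.1% DMSO final) for 48 h. Medium progesterone was MTBE-extracted and quantified by HPLC-MS/MS, with bidirectional fitting against DMSO.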
With `O=C(O)C[C@H](O)C[C@H](O)/C=C/c1c(C2CC2)nc2ccccc2c1-c1ccc(F)cc1`, the AC50 was 0.0233 µM (active).

For `COc1cc2ncnc(Nc3cccc(Cl)c3)c2cc1OC`, the compound was called inactive.

For `CC1(C)[C@H](C(=O)OCc2cccc(Oc3ccccc3)c2)[C@@H]1C=C(Cl)Cl`, the outcome was inactive.

With `Cc1cccc(C)c1C`, the compound was called inactive.

As for `Nc1cc([N+](=O)[O-])ccc1Cl`, the compound was called inactive.

Consider `C=CC(C)(C)O`, for which the outcome was inactive.

As for `Nc1ccc(F)c([N+](=O)[O-])c1`, the AC50 is 50 µM (active).

As to `C#C[C@]1(O)CC[C@H]2[C@@H]3CCC4=Cc5oncc5C[C@]4(C)[C@H]3CC[C@@]21C`, the half-maximal activity concentration (AC50) is 0.225 µM (active).

As for `O=c1cc(-c2ccccc2)oc2cc(O)cc(O)c12`, the AC50 was 16.1 µM (active).

As for `CSc1nc(NC2CC2)nc(NC(C)(C)C)n1`, the compound was classed as inactive.

For the compound `Cc1ccc2n[nH]nc2c1`, the call was inactive.
